Laboratory results as given in PubChem BioAssay AID1239 (SRMLSC, 2008).
In all, about 190,000 compounds went through this assay and about 3,100 (1.6%) were called active. The sample as a whole holds a higher share of actives than the screen did. Values without a mark were called inactive. No stated cut-off is given here; in the data, active means fold change above about 3.3; inconclusive means no clear call, values can overlap the other calls; inactive means below that.

Test: NF-kB upregulation, human neuronal cells – cell-based, HTS, primary screen (AID 1239)
Details: NF-kB reporter expression, at 12.5 µM, hits give high values

| Compound | fold change |
| --- | --- |
| COc1cccc(C(=O)NNC(=O)c2ccccc2Br)c1 | 1.05 |
| O=C(O)c1cccc(N=NN2CCCCCC2)c1 | 5.59 (active) |
| O=C(OCC#CCSc1nnc(-c2ccncc2)o1)c1sc2ccccc2c1Cl | 1.38 |
| O=C(O)CSCC(=O)Nc1ccc(C(F)(F)F)cc1 | 1.18 |
| COC(=O)c1ccc(COC(=O)c2cnccn2)cc1 | 1.22 |
| COc1ccc(CC(=O)NC(C)CCc2ccccc2)cc1 (stereo not drawn) | 1.03 |
| CC(C(=O)NCC1CCCCC1)N(C)Cc1cccc(Cl)c1 (stereo not drawn) | 1.18 |
| CC(C)Cc1cc(C(=O)Nc2cc(Br)ccc2O)no1 | 6.03 (active) |
| CC(C)(C)OC(=O)N/N=C/c1cn(-c2ccccc2)nc1-c1cccnc1 | 0.46 |
| CC(C)C1Nc2c(C(=O)O)cccc2C(Nc2ccccc2C(=O)O)C1(C)C (stereo not drawn) | 1.41 |
| Cc1cc(Br)ccc1NC(=O)C1CCCO1 (stereo not drawn) | 1.18 |
| COc1ccc(C(=O)NC2CCN(C(=S)Nc3ccccc3)CC2)cc1 | 1.12 |
| Cn1cnnc1Sc1ccc(CN2CCN(C3CCCC3)C(CCO)C2)o1 (stereo not drawn) | 1.08 |
| COc1ccc(Cl)cc1C(=O)NCC#N | 0.94 |
| CNc1nccc(-c2ccc(Cl)cc2)c1C#N | 1.47 |
| CC(C)c1ccc(C(=O)NCCCc2ccccc2)cc1 | 4 (active) |
| C/C(=N\Nc1nc(Nc2ccccc2)nc(N2CCOCC2)n1)c1cccs1 | 0.45 |
| CC1CN(CCOc2ccccc2[N+](=O)[O-])CC(C)O1 (stereo not drawn) | 1.22 |
| COc1ccc(CCNc2nc(-c3cccc(NC(C)=O)c3)cs2)cc1OC | 0.5 |
| CC(=O)c1ccccc1NC(=O)CC1(CC(=O)O)CCCCC1 | 1.2 |
| O=C(N/N=C/c1ccc(OCC2COCCO2)cc1)c1ccc(Br)cc1 (stereo not drawn) | 0.81 |
| Cc1ccccc1Nc1scc(-c2ccc(Br)cc2)[n+]1-c1ccccc1C | 0.87 |
| COc1ccc2c3c(c(=O)oc2c1OCC(=O)C(C)(C)C)CCCC3 | 1.12 |

| Compound | fold change |
| --- | --- |
| COc1cccc(C(=O)Nc2cc3c(cc2Br)OCCCO3)c1 | 3.38 (active) |
| c1ccc(-n2ncc3c(N4CCCC4)ncnc32)cc1 | 5.1 (active) |
| CC(C)Cc1cc(C(=O)NCCc2ccccc2)no1 | 3.27 |
| COc1ccc(OC)c(/C=C/C(=O)OCC(=O)Nc2ccc3c(c2)OCCO3)c1 | 1 |
| Cc1nn(-c2ccccc2)c2c1C(c1cccc([N+](=O)[O-])c1)N(c1ccccc1)C(=O)N2 (stereo not drawn) | 1.17 |
| CC(=O)Cc1nsc(NC(=O)c2csc3c2CCCC3)n1 | 1.73 |
| CC(=O)Nc1cccc(-c2cnc3ccccc3n2)c1 | 2.74 |
| Cc1ccccc1Nc1nc(N)nc(CSc2nnc3ccccn23)n1 | 1.69 |
| CC(NCc1nc2ccccc2n1C)C12CC3CC(CC(C3)C1)C2 (stereo not drawn) | 0.85 |
| Cc1c(CN2CCCC(C(=O)c3cccc(Cl)c3)C2)c(=O)n(-c2ccccc2)n1C (stereo not drawn) | 1.12 |
| N/C(=N\OC(=O)Cc1ccccc1[N+](=O)[O-])c1ccc(Br)cc1 | 1.12 |
| CC(C)C(=O)Nc1cccc(C(=O)Nc2ccc3c(c2)OCO3)c1 | 4.07 (active) |
| O=[N+]([O-])c1cccc(/C([O-])=C(/C(=S)Nc2ccccc2F)[n+]2ccccc2)c1 | 1.02 |
| CN1CCN(/N=C/c2ccc(-c3ccc([N+](=O)[O-])cc3)o2)CC1 | 1.75 |
| N#CC1=C(N)Oc2[nH]c(=S)[nH]c(=O)c2C12C(=O)Nc1ccccc12 (stereo not drawn) | 1.09 |
| N/C(Cc1ccc([N+](=O)[O-])cc1)=N\OC(=O)C1CCCCC1 | 1.13 |
| O=C(Cc1ccccc1)NC(=S)Nc1ccc(N2CCCCC2)cc1 | 1.04 |
| COc1cccc(/C=C/C(=O)Nc2ccc3c(c2)OCCO3)c1 | 6.74 (active) |
| CC1CCN(C(=S)c2cccc(O)c2)CC1 | 1.37 |
| O=C(Cc1cccc2ccccc12)Nc1ccc2oc(-c3ccccc3)nc2c1 | 1.24 |
| CCOC(=O)CSc1ccccn1 | 0.99 |
| COc1ccc(OC)c(C(=O)c2ccc(C(=O)N3CCN(Cc4csc(C)n4)CC3)cc2)c1 | 1.07 |
| CSc1ccc(/C=N/NC(=O)c2cccc(Cl)c2)cc1 | 3.71 (active) |

| Compound | fold change |
| --- | --- |
| CC(=O)Nc1ccc(-c2csc(NC(=O)Nc3ccccc3)n2)cc1 | 1.32 |
| CCCN(CCC)c1ccc(C(O)c2nnc(-c3ccccc3)o2)cc1 (stereo not drawn) | 1.05 |
| Cc1cc(C)nc(N/N=C/c2c(C)oc3ccccc23)n1 | 1.11 |
| CCc1ccc(NC(=O)N2CCN(c3ccccc3)CC2)cc1 | 1.34 |
| c1ccc2sc(NN=C3CCCC3)nc2c1 | 8.8 (active) |
| CCN=c1sc(C(=O)Nc2ccccc2)c(C)n1CC | 1.3 |
| Cc1cc(C)c2nc(NC(=O)c3ccc4c(c3)OCO4)sc2c1 | 1.11 |
| CCCCC(O)(CCCC)C(=O)NN(C(=O)CCl)c1ccccc1 | 4.9 (active) |
| CCC(C)(C)c1ccc(OCC(=O)N(C)C)c(C(C)(C)CC)c1 | 0.82 |
| N/C(=N\OC(=O)c1ccc2c(c1)OCO2)c1ccc(Br)cc1 | 3.37 (active) |
| Cc1nn2cc(-c3ccc(Cl)cc3)cnc2c1Br | 4.06 (active) |
| O=C(/C=C/c1ccc(N2CCOCC2)cc1)c1ccccc1 | 4.09 (active) |
| COCCCNC(=S)NCCNc1nc2cc(C)c(C)cc2cc1C#N | 0.77 |
| O=C(NCc1ccccc1)C1CCCN(c2nc3ccsc3c(=O)s2)C1 (stereo not drawn) | 1.06 |
| CCOC(=O)CSc1nc(C)cc2c1C(=O)OC2 | 1.43 |
| O=C(CN(c1cccc(Cl)c1)S(=O)(=O)c1ccccc1)NN=C1CCCC1 | 1.17 |
| Cc1ccc(S(=O)(=O)N(C)C)cc1NC(=O)c1ccccc1Br | 1.05 |
| O=[N+]([O-])c1cc(Br)c(O)c(/C=N/Nc2nc3ccccc3s2)c1 | 0.65 |
| O=C(O)c1ccc(NC(=O)c2cn(-c3ccccc3)nc2-c2ccc(Cl)cc2)cc1 | 1.11 |
| CN1CCN(C(c2cc3cc4c(cc3[nH]c2=O)OCCO4)c2nnnn2C2CCCC2)CC1 (stereo not drawn) | 1.27 |
| COc1cc(CNCCN(C)C)ccc1OCc1c(F)cccc1Cl | 1.11 |
| CC(C)(C)C(=O)CN1C2=NCCN2c2ccccc21 | 1.09 |
